Some test systems named below: NCI-H23 lung; NCI-H226 lung; NCI-H322M lung; HOP-62 NSCLC; NCI-H460 lung; NCI-H522 lung; A549/ATCC NSCLC; 786-0 renal; COLO 205 colon; HOP-92 NSCLC.
Common to all, as to experiment: NCI-60 one-dose screen, 48 h (100 = growth as untreated, 0 = no growth, -100 = all killed)
Common to all, as to settings: 10 µM unless noted

The panel holds about 83,000 compounds, 20% with a hit somewhere; the sample as a whole holds those more often.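 A percent growth of 40 corresponds to 60% growth inhibition; 0 means no net growth; -100 means all cells died. Active threshold: below 10.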 A number with no mark means an inactive call. Active and inactive are the calls of the source.

Take `Cc1ccc(S(=O)(=O)c2nc(S(=O)(=O)c3ccc(C)cc3)c(Cl)s2)cc1`: the growth in the assay on NCI-H23 lung was 36.8%; with NCI-H226 lung, 1.5% (active); in the assay on NCI-H322M lung it was 89.7%; with HOP-62 NSCLC, 105%; in the assay on NCI-H460 lung, 41.5%; with NCI-H522 lung, -89.5% (active). Moreover, the growth with A549/ATCC NSCLC was 92.8%; with 786-0 renal, -49.6% (active); in the assay with COLO 205 colon, -78.6% (active).

With `COc1ccc(C2CC(c3ccc(S(=O)(=O)NCCNc4nc(Nc5ccc(F)cc5)nc(N(C)C)n4)cc3)=Nc3c(N)nc(N)nc3N2)cc1` (stereo unspecified), the growth is 90.4% in the assay on NCI-H23 lung; 84.4% in the assay on NCI-H226 lung; 96.6% in the assay with NCI-H322M lung; 90.3% in the assay on HOP-62 NSCLC; 73.6% in the assay with NCI-H460 lung; 89.4% in the assay on NCI-H522 lung. The growth is 91.3% in the assay with A549/ATCC NSCLC, 50.2% in the assay with 786-0 renal and 82.8% with COLO 205 colon.

On to `C=C1CC[C@@H]2[C@]3(C)COC(c4cn[nH]c4-c4ccc(F)cc4)O[C@@H]3CC[C@@]2(C)[C@@H]1C/C=C1/C(=O)OCC1O` (stereo partly specified), for which the growth is -67.3% (active) in the assay on NCI-H23 lung; -83.5% (active) in the assay on NCI-H226 lung; 44% in the assay on NCI-H322M lung; -10.7% (active) in the assay on HOP-62 NSCLC; -63.5% (active) in the assay on NCI-H460 lung; -59.7% (active) in the assay on NCI-H522 lung. Besides, the values for the growth in the assay on A549/ATCC NSCLC, with 786-0 renal and with COLO 205 colon were -14.2% (active), -89.2% (active) and -39.4% (active), respectively.

On to `O=C(Cn1c(/C=C/c2ccccc2)nc2ccccc2c1=O)Nc1ccccc1`, for which the growth in the assay with NCI-H23 lung is 90.2%; in the assay on NCI-H226 lung, 60%; in the assay on NCI-H322M lung, 87.5%; in the assay on HOP-62 NSCLC it was 57.5%; with NCI-H460 lung, 43.2%; with NCI-H522 lung it was 57.2%. The growth in the assay with A549/ATCC NSCLC was 38.2%; in the assay on 786-0 renal it was 1.52% (active); in the assay with COLO 205 colon, 79.3%.

Regarding `CN(C)CCn1c2ccccc2c2nc3ccc([N+](=O)[O-])cc3nc21`, the growth in the assay on NCI-H23 lung was -9.77% (active); with NCI-H226 lung, -21.2% (active); in the assay on NCI-H322M lung, 11.3%; with NCI-H460 lung it was 4.86% (active); in the assay on HOP-92 NSCLC, 28.9%; in the assay on NCI-H522 lung, -25.2% (active). Moreover, the growth with A549/ATCC NSCLC was -50% (active); in the assay on 786-0 renal, 1.77% (active); in the assay on COLO 205 colon, 3.88% (active).

As to `Cc1occc1C(=O)NN1C(=O)/C(=C/C=C/c2ccc([N+](=O)[O-])o2)SC1=S`, the growth in the assay on NCI-H23 lung was -84.1% (active); with NCI-H226 lung, -18.3% (active); in the assay on NCI-H322M lung it was 66.8%; in the assay with HOP-62 NSCLC, -9.58% (active); with NCI-H460 lung, -51.6% (active); with NCI-H522 lung it was -91.5% (active). For the same compound, the growth with A549/ATCC NSCLC is 6.62% (active); in the assay with 786-0 renal, -69.7% (active); in the assay with COLO 205 colon it was -75.3% (active).

With `CC(=O)Oc1ccccc1C(=O)[Se]C(=NC1CCCCC1)NC1CCCCC1`, the growth is -79.9% (active) with NCI-H23 lung; -88.1% (active) with NCI-H226 lung; -82.7% (active) in the assay on NCI-H322M lung; -41.6% (active) in the assay with NCI-H460 lung; -13.6% (active) in the assay with HOP-92 NSCLC; -89.1% (active) in the assay on NCI-H522 lung. In addition, the growth in the assay with A549/ATCC NSCLC is 0.226% (active); with 786-0 renal, -93.4% (active); in the assay with COLO 205 colon, -70.6% (active).

Regarding `Cn1cc(-c2nnc(N)nc2-c2c[nH]c3ccc(F)cc23)c2cccnc21`, the growth in the assay with NCI-H23 lung was 53.7%; in the assay on NCI-H226 lung, 72.4%; in the assay on NCI-H322M lung it was 71%; with NCI-H460 lung, 18%; with HOP-92 NSCLC it was 92.8%; in the assay with NCI-H522 lung, 20.4%. Besides, the growth in the assay on A549/ATCC NSCLC is 47.6%; in the assay on 786-0 renal, 47.2%; in the assay with COLO 205 colon it was 26.9%.

Regarding `O=C(NN1C(=O)/C(=C/C=C/c2ccc([N+](=O)[O-])o2)SC1=S)c1ccccc1O`, the growth in the assay on NCI-H23 lung is -86.1% (active); with NCI-H226 lung, -71.2% (active); in the assay on NCI-H322M lung, -63% (active); with HOP-62 NSCLC, -53.5% (active); in the assay with NCI-H460 lung, -55.7% (active); with NCI-H522 lung, -90.7% (active). For the same compound, the growth was -58.2% (active) in the assay on A549/ATCC NSCLC, -89.5% (active) with 786-0 renal and -82.1% (active) with COLO 205 colon.

Take `CCOP(=O)(OCCCl)c1nc(-c2ccc(C)cc2)oc1NCc1ccccc1` (stereo unspecified): the growth in the assay on NCI-H23 lung is 75.3%; with NCI-H226 lung, 88%; with NCI-H322M lung, 84.6%; in the assay with NCI-H460 lung, 73.2%; with HOP-92 NSCLC it was 75.5%; in the assay on NCI-H522 lung, 69.1%. The values for the growth with A549/ATCC NSCLC, in the assay on 786-0 renal and in the assay on COLO 205 colon were 66.5%, 81.9% and 83.5%, respectively.

Regarding `NS(=O)(=O)c1ccc(NNC(=O)CCC(=O)c2ccccc2)cc1`, the growth was 105% in the assay with NCI-H23 lung; 100% in the assay with NCI-H226 lung; 109% in the assay with NCI-H322M lung; 107% with NCI-H460 lung; 93.3% in the assay on HOP-92 NSCLC; 89.1% in the assay with NCI-H522 lung. For the same compound, the results for the growth in the assay on A549/ATCC NSCLC, in the assay with 786-0 renal and in the assay with COLO 205 colon were 103%, 98.4% and 118%, respectively.

For `COc1cc(/C=C2\C(=N)N=C(SCc3nc4ccccc4[nH]3)NC2=O)ccc1O`, the growth with NCI-H23 lung is 96.8%; in the assay on NCI-H226 lung, 92.8%; in the assay with NCI-H322M lung it was 103%; in the assay on HOP-62 NSCLC, 101%; with NCI-H460 lung, 102%; in the assay with NCI-H522 lung, 99.2%. Further, the growth with A549/ATCC NSCLC is 110%; in the assay with 786-0 renal it was 109%; in the assay on COLO 205 colon, 110%.

As to `C=C1CC[C@@H]2[C@]3(C)COC(c4cn[nH]c4-c4ccc(Br)cc4)O[C@@H]3CC[C@@]2(C)[C@@H]1C/C=C1/C(=O)OCC1O` (stereo partly specified), the growth with NCI-H23 lung is -86.1% (active); with NCI-H226 lung, -83.3% (active); in the assay on NCI-H322M lung, 32%; with HOP-62 NSCLC it was -46.1% (active); in the assay on NCI-H460 lung, -82.3% (active); with NCI-H522 lung it was -57.5% (active). Besides, the growth in the assay on A549/ATCC NSCLC is -30.5% (active); with 786-0 renal, -95.5% (active); in the assay on COLO 205 colon, -54.6% (active).

Turning to `CC12CC[C@@H]3[C@]4(C)COC(c5cn[nH]c5-c5ccc(Br)cc5)O[C@@H]4CC[C@@]3(C)[C@@H]1CC(C1=CCOC1=O)O2` (stereo partly specified), the growth in the assay on NCI-H23 lung was 57.3%; in the assay on NCI-H226 lung, 59.7%; with NCI-H322M lung it was 66.1%; in the assay on HOP-62 NSCLC it was 79.5%; with NCI-H460 lung, 35.4%; in the assay with NCI-H522 lung, 37.4%. Also, the growth in the assay on A549/ATCC NSCLC was 35.5%; in the assay on 786-0 renal it was 62.3%; in the assay on COLO 205 colon it was 39%.

(Values after PubChem BioAssay (NCI).)
